This is part of a sample that, as a whole, favours compounds with a hit. Of some 83,000 tested, about 20% had one in any assay.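 A percent growth of 40 corresponds to 60% growth inhibition; 0 means no net growth; -100 means all cells died. Active threshold: below 10.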 Active and inactive are the calls of the source.
The molecules below were run on SF-295 CNS (assay: NCI-60 one-dose screen, 48 h (100 = growth as untreated, 0 = no growth, -100 = all killed)). Settings: 10 µM unless noted.
For `O=C1Nc2ccccc2/C1=C/c1cn(CC(O)Cn2cc(/C=C3\C(=O)Nc4ccccc43)c3ccccc32)c2ccccc12` (configuration not stated), the growth was -84.7% (active). For `COC(=O)Nc1nc2ccc(C(=O)c3ccccc3N(C)C3COC3)cc2[nH]1`, the growth was 14.3% (inactive). In the case of `COC(=O)/C=C/c1cc(O)c2oc(-c3ccc(O)c(O)c3)c(C(=O)OC)c2c1`, the growth is reported as -11.3% (active). `CC(C)OC(=O)[C@H](C)N[P@@](=O)(OC[C@@]1(C)O[C@@H](n2cc(F)c(N)nc2=O)C[C@@H]1O[P@](=O)(N[C@@H](C)C(=O)OC(C)C)Oc1ccccc1)Oc1ccccc1` was tested, and the growth was 103% (inactive). With `COc1cc2ncnc(Nc3ccc4c(cnn4C(=O)Nc4ccccc4)c3)c2cc1OC` the growth was 100% (inactive). For `Cc1nnc(/N=C2\NC(=O)/C(=C/C=C/c3ccccc3)S2)s1`, the growth was 32.5% (inactive). In the case of `COC(c1ccccc1)C(Br)C(=O)c1ccccc1` (configuration not stated), the growth is reported as 93.3% (inactive). For `O=C1c2ccccc2CCc2ccccc21`, the growth was 76.8% (inactive). `COc1cc2ncnc(-n3ncc4cc(NC(=O)Nc5ccccc5)ccc43)c2cc1OC` was tested, and the growth was 26.9% (inactive). `COc1cc(-c2cc3cnccc3c3nc(N)c4ccncc4c23)cc(OC)c1OC` was tested, and the growth was 67.3% (inactive). In the case of `COc1cc(OC)c(NC(=O)n2ncc3cc(Nc4ncnc5ccccc45)ccc32)cc1Cl`, the growth is reported as 98.7% (inactive). In the case of `COc1cc(OC)cc(-c2ccc(-c3ccc(C(=N)N)cc3)s2)c1`, the growth is reported as -88.4% (active). With `CC1(C)NCCC[C@]2(C)[C@H]3CC=C4[C@@H]5C[C@](C)(COC(=O)c6ccccc6C(=O)O)CC[C@]5(C)CC[C@@]4(C)[C@]3(C)CC[C@@H]12` the growth was 60.3% (inactive). With `Nc1ncn([C@@H]2O[C@H](CO)[C@@H](O)C2(F)F)c(=O)n1` the growth was 77.9% (inactive). In the case of `CCOC(=O)c1cc(C(=O)c2ccc(Br)cc2)n2cc(C)cc(C)c12`, the growth is reported as 100% (inactive). For `Nc1nc2c(c3cnccc13)C(c1cccc(Br)c1)Cc1cnccc1-2` (configuration not stated), the growth was 13.6% (inactive). With `O=C1/C(=C\c2cn(-c3nc(N4CCOCC4)nc(N4CCOCC4)n3)c3ccccc23)c2ccccc2N1c1c(Cl)cccc1Cl` the growth was 37.6% (inactive). For `COc1cc2ncnc(-n3ncc4cc(NC(=O)Nc5ccc(Cl)c(C)c5)ccc43)c2cc1OC`, the growth was 96.9% (inactive). `CC1=C[C@@H]2c3c(c(O)c(O)c4oc5cc(O)cc(O)c5c(=O)c34)[C@@H](c3cc(O)c(O)c4oc5cc(O)cc(O)c5c(=O)c34)[C@@H]2C(C)(C)C1` was tested, and the growth was -26.7% (active). In the case of `N=C(N)c1ccc(-c2ccc(-c3cc(Cl)cc(Cl)c3)s2)cc1`, the growth is reported as -87.3% (active). With `COc1cc2ncnc(-n3ncc4cc(NC(=O)Nc5ccc(Cl)c(Cl)c5)ccc43)c2cc1OC` the growth was -66.8% (active). For `COC1=CC(c2ccc[nH]2)=N/C1=C\c1[nH]c(C)c(C(=O)CCCCC(=O)NC(C)(C)C)c1C`, the growth was 24% (inactive). In the case of `CC1=NN(c2cccc(Cl)c2)C(=O)/C1=C\c1cn(-c2nc(N3CCOCC3)nc(N3CCOCC3)n2)c2ccccc12`, the growth is reported as 105% (inactive). For `O=C(Nc1ccccc1)Nc1ccc(Nc2ncnc3sc4c(c23)CCCC4)cc1`, the growth was 102% (inactive). `O=c1c(N=Nc2nccs2)c(-c2ccccc2)[nH]n1-c1nc(-c2ccccc2)cs1` was tested, and the growth was 25% (inactive). `CCOP1(=O)CC(C)=C(Cl)C(P(=O)(O)O)C1` (configuration not stated) was tested, and the growth was 109% (inactive). For `Cc1ccc(OCCn2ccc(=O)n(CCOc3ccc(Cl)cc3C(=O)c3cc(C)cc(C)c3)c2=O)cc1`, the growth was 51.1% (inactive).

These molecules were tested on SF-539 CNS in the same assay as above. Settings: 10 µM unless noted.
With `C/C(CCC(=O)O)=N/Nc1ccc([N+](=O)[O-])cc1` the growth was 12.7% (inactive). `Nc1nc2c(c3ncncc13)C(c1cccc(C(F)(F)F)c1)Cc1ncncc1-2` (configuration not stated) was tested, and the growth was -26.6% (active). In the case of `COc1ccc(-c2nc(SCC(C)C)nc(Nc3ccc([N+](=O)[O-])cc3)c2C#N)cc1`, the growth is reported as 99.8% (inactive). In the case of `Cn1c2c(cc(S(=O)(=O)c3ccccc3)c1=O)CCc1c-2cnn1-c1ccc(Cl)cc1`, the growth is reported as -19% (active). For `Nc1nc2c(c3cnccc13)C(c1cccc(Cl)c1)Cc1cnccc1-2` (configuration not stated), the growth was -18.5% (active). With `CCCCCSc1ccc2nc(NC(=O)OCCC)sc2c1` the growth was -24.7% (active). For `CCCCCSc1ccc2nc(NC(=O)OCC)sc2c1`, the growth was -12.1% (active). `Cc1c(Cc2ccccc2)c(=O)oc2c(C)c(OCc3n[nH]c(=S)o3)ccc12` was tested, and the growth was 92.1% (inactive). With `CCOC(=O)c1c(C)oc2ncnc(Nc3ccc(C(=O)NCCc4ccccc4)cc3)c12` the growth was 58.9% (inactive). With `COc1cc(/C=C/C(=O)c2ccc(F)cc2)ccc1OCCCCOc1cc2c(cc1OC)C(=O)N1CCCC1C=N2` (configuration not stated) the growth was -61.9% (active). In the case of `C=C(C)[C@@H]1CC[C@]2(COC(=O)c3ccccc3C(=O)O)CC[C@]3(C)[C@H](CC[C@@H]4[C@@]5(C)CCCNC(C)(C)[C@@H]5CC[C@]43C)[C@@H]12`, the growth is reported as 75.7% (inactive). With `O=C(CCCC(=O)Nc1ccc(Cn2nnc3cc(Cl)c(Cl)cc32)cc1)Nc1ccc(CN2N=NC3C=C(Cl)C(Cl)=CC32)cc1` (configuration not stated) the growth was 88.2% (inactive). With `CCS(=O)(=O)OCCO[C@H]1Cc2cc3ccc(=O)oc3cc2OC1(C)C` the growth was 100% (inactive). For `O=C1Nc2ccccc2/C1=C/c1cn(CC(O)Cn2cc(/C=C3\C(=O)Nc4ccccc43)c3ccccc32)c2ccccc12` (configuration not stated), the growth was -77.7% (active). In the case of `COC(=O)Nc1nc2ccc(C(=O)c3ccccc3N(C)C3COC3)cc2[nH]1`, the growth is reported as 9.06% (active). In the case of `COC(=O)/C=C/c1cc(O)c2oc(-c3ccc(O)c(O)c3)c(C(=O)OC)c2c1`, the growth is reported as 2.83% (active). With `CC(C)OC(=O)[C@H](C)N[P@@](=O)(OC[C@@]1(C)O[C@@H](n2cc(F)c(N)nc2=O)C[C@@H]1O[P@](=O)(N[C@@H](C)C(=O)OC(C)C)Oc1ccccc1)Oc1ccccc1` the growth was 63.3% (inactive). For `COc1cc2ncnc(Nc3ccc4c(cnn4C(=O)Nc4ccccc4)c3)c2cc1OC`, the growth was 86.1% (inactive). For `Cc1nnc(/N=C2\NC(=O)/C(=C/C=C/c3ccccc3)S2)s1`, the growth was 64.9% (inactive). `COC(c1ccccc1)C(Br)C(=O)c1ccccc1` (configuration not stated) was tested, and the growth was 99.5% (inactive). With `O=C1c2ccccc2CCc2ccccc21` the growth was 107% (inactive). In the case of `COc1cc2ncnc(-n3ncc4cc(NC(=O)Nc5ccccc5)ccc43)c2cc1OC`, the growth is reported as 0.968% (active). With `COc1cc(-c2cc3cnccc3c3nc(N)c4ccncc4c23)cc(OC)c1OC` the growth was 38% (inactive). With `COc1cc(OC)c(NC(=O)n2ncc3cc(Nc4ncnc5ccccc45)ccc32)cc1Cl` the growth was 99.5% (inactive). `COc1cc(OC)cc(-c2ccc(-c3ccc(C(=N)N)cc3)s2)c1` was tested, and the growth was -88.7% (active). `CC1(C)NCCC[C@]2(C)[C@H]3CC=C4[C@@H]5C[C@](C)(COC(=O)c6ccccc6C(=O)O)CC[C@]5(C)CC[C@@]4(C)[C@]3(C)CC[C@@H]12` was tested, and the growth was 66.6% (inactive). For `Nc1ncn([C@@H]2O[C@H](CO)[C@@H](O)C2(F)F)c(=O)n1`, the growth was 22.3% (inactive). `CCOC(=O)c1cc(C(=O)c2ccc(Br)cc2)n2cc(C)cc(C)c12` was tested, and the growth was 87.3% (inactive). For `Nc1nc2c(c3cnccc13)C(c1cccc(Br)c1)Cc1cnccc1-2` (configuration not stated), the growth was -15.9% (active). In the case of `O=C1/C(=C\c2cn(-c3nc(N4CCOCC4)nc(N4CCOCC4)n3)c3ccccc23)c2ccccc2N1c1c(Cl)cccc1Cl`, the growth is reported as 63% (inactive). For `COc1cc2ncnc(-n3ncc4cc(NC(=O)Nc5ccc(Cl)c(C)c5)ccc43)c2cc1OC`, the growth was 59.7% (inactive). In the case of `CC1=C[C@@H]2c3c(c(O)c(O)c4oc5cc(O)cc(O)c5c(=O)c34)[C@@H](c3cc(O)c(O)c4oc5cc(O)cc(O)c5c(=O)c34)[C@@H]2C(C)(C)C1`, the growth is reported as -5.82% (active). For `N=C(N)c1ccc(-c2ccc(-c3cc(Cl)cc(Cl)c3)s2)cc1`, the growth was -92.7% (active). In the case of `COc1cc2ncnc(-n3ncc4cc(NC(=O)Nc5ccc(Cl)c(Cl)c5)ccc43)c2cc1OC`, the growth is reported as -70.6% (active). With `COC1=CC(c2ccc[nH]2)=N/C1=C\c1[nH]c(C)c(C(=O)CCCCC(=O)NC(C)(C)C)c1C` the growth was 63.1% (inactive). With `CC1=NN(c2cccc(Cl)c2)C(=O)/C1=C\c1cn(-c2nc(N3CCOCC3)nc(N3CCOCC3)n2)c2ccccc12` the growth was 109% (inactive). `O=C(Nc1ccccc1)Nc1ccc(Nc2ncnc3sc4c(c23)CCCC4)cc1` was tested, and the growth was 104% (inactive). For `O=c1c(N=Nc2nccs2)c(-c2ccccc2)[nH]n1-c1nc(-c2ccccc2)cs1`, the growth was 39.7% (inactive). `CCOP1(=O)CC(C)=C(Cl)C(P(=O)(O)O)C1` (configuration not stated) was tested, and the growth was 105% (inactive). With `Cc1ccc(OCCn2ccc(=O)n(CCOc3ccc(Cl)cc3C(=O)c3cc(C)cc(C)c3)c2=O)cc1` the growth was 53.7% (inactive).

Reference: PubChem BioAssay (NCI)
